Assay results from PubChem BioAssay (EPA / NIEHS).
The source made the active and inactive calls. Rule for the calls: active = hit-call score of the fitted dose curve at least 0.9, where 1 is the maximum; inactive = score below 0.9.

Assays:
[1] = biological target: Transcription factor E2F1 (Homo sapiens) (UniProt Q01094); test: ATG_E2F_CIS: Attagene CIS-FACTORIAL HepG2 Assay for human E2F Transcription Factor 1 (AID 2282935); settings: HepG2 Attagene cis-reporter, E2F reporter RNA transcripts; actives raise or lower the signal
Procedure, shortened: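 Gain or loss of reporter transcript, fitted against DMSO, reflects E2F1-driven transcription. Transiently transfected HepG2 dosed 24 h before RNA isolation. Quantified by fluorescent RT-PCR products separated by capillary electrophoresis.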

[2] = ATG_E_Box_CIS: Attagene CIS-FACTORIAL HepG2 Assay for human Enhancer Box (E-box) (AID 2282936); settings: HepG2 E-box cis-reporter transcription, actives raise or lower the signal
Procedure, shortened: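 E-box-driven reporter transcripts measured in transiently transfected HepG2 after 24 h exposure: RNA reverse-transcribed, PCR-amplified, fluorescently labelled, digested and resolved by capillary electrophoresis. Gain or loss relative to DMSO.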

[3] = ATG_M_61_CIS: Attagene CIS-FACTORIAL HepG2 Assay for M61 Transcription Factor (Internal Marker) (AID 2282937); settings: HepG2 Attagene CIS-FACTORIAL M61 internal marker reporter; actives raise or lower the signal
Procedure, shortened: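 HepG2 cells transiently transfected with cis-element-driven multiple reporter transcription units, dosed for 24 h. Reporter mRNA measured by RT-PCR, 6-FAM primer-extension labelling, HpaI digestion and capillary electrophoresis; bidirectional fit versus DMSO baseline.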

[4] = ATG_EGR_CIS: Attagene CIS-FACTORIAL HepG2 Assay for human Early Growth Response 1 (EGR1) (AID 2282938); settings: HepG2 Attagene CIS-FACTORIAL EGR reporter mRNA; actives raise or lower the signal
Procedure, shortened: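 HepG2 cells transiently transfected with cis-promoter-driven multiplexed reporter transcription units; reporter mRNA measured 24 h after compound dosing by RT-PCR, 6-FAM primer extension, HpaI digestion and capillary electrophoresis. Bidirectional fit versus DMSO baseline.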

[5] = ATG_ERE_CIS: Attagene CIS-FACTORIAL HepG2 Assay for Estrogen Response Element (ERE) (AID 2282940); settings: HepG2 ERE cis-reporter, Attagene RNA transcript; actives raise or lower the signal
Procedure, shortened: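 After 24 h compound treatment, RNA from transfected HepG2 cells was reverse-transcribed, reporter cDNA PCR-amplified, FAM-labelled, HpaI-cut and resolved by capillary electrophoresis. ERE-driven cis reporter transcripts reflect endogenous factors; gain or loss scored against DMSO.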

[6] = ATG_Ets_CIS: Attagene CIS-FACTORIAL HepG2 Assay for human Erythroblast Transformation Specific (ETS) (AID 2282941); settings: HepG2 ETS cis-reporter transcription, actives raise or lower the signal
Procedure, shortened: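 Cis-regulated reporter mRNA induction in HepG2 (transient transfection), 24 h exposure, RT-PCR plus capillary electrophoresis detection; DMSO serves as negative control and baseline.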

[7] = biological target: Hepatocyte nuclear factor 3-beta (Homo sapiens) (UniProt Q9Y261); test: ATG_FoxA2_CIS: Attagene CIS-FACTORIAL HepG2 Assay for human Forkhead box A2 (FOXA2) (AID 2282942); settings: HepG2 cis-reporter transcription factor activity, 24 h; actives raise or lower the signal
Procedure, shortened: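 HepG2 cells transiently transfected with multiple cis-regulated reporter transcription units, dosed for 24 h. Reporter mRNA measured by RT-PCR, 6-FAM labelling, HpaI digestion and capillary electrophoresis; bidirectional fitting against DMSO baseline.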

[8] = ATG_FoxO_CIS: Attagene CIS-FACTORIAL HepG2 Assay for human Forkhead box O (FoxO) (AID 2282943); settings: HepG2 Attagene cis-reporter, FoxO element, mRNA; actives raise or lower the signal
Procedure, shortened: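 HepG2, transient MRTU transfection (cis element, endogenous TFs). Dose 24 h. TriZol RNA → oligo(dT) RT → PCR → 6-FAM primer extension → HpaI cut → CE. Gain/loss vs DMSO.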

[9] = ATG_GLI_CIS: Attagene CIS-FACTORIAL HepG2 Assay for human Zinc Finger Protein GLI1 (AID 2282945); settings: HepG2, Attagene cis-factorial reporter mRNA, GLI element; actives raise or lower the signal
Procedure, shortened: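 Bidirectional curve fits relative to DMSO, using reporter mRNA levels from RT-PCR plus capillary electrophoresis. Cells were HepG2 transiently carrying cis-regulated reporter constructs, harvested 24 h after dosing.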

[10] = biological target: Bile acid receptor (Homo sapiens) (UniProt Q96RI1); test: ATG_IR1_CIS: Attagene CIS-FACTORIAL HepG2 Assay for human Nuclear Receptor Subfamily 1 Group H Member 4 (NR1H4), IR1 submotif (AID 2282946); settings: IR1 reporter transcription, actives raise or lower the signal
Procedure, shortened: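 HepG2 cells transiently transfected with multiplexed cis-element reporter units read endogenous transcription factor activity. After 24 h compound exposure, reporter mRNA was quantified by RT-PCR, fluorescent labelling, HpaI digestion and capillary electrophoresis; bidirectional fitting versus DMSO baseline.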

[11] = ATG_ISRE_CIS: Attagene CIS-FACTORIAL HepG2 Assay for human Interferon Regulatory Factor 1 (IRF1) binding to an Interferon-Stimulated Response Element (ISRE) (AID 2282948); settings: HepG2 ISRE cis-reporter (Attagene), mRNA transcription readout; actives raise or lower the signal
Procedure, shortened: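 Multiplexed mRNA reporter readout in human liver HepG2 cells: cis-element-driven reporters transfected, compound added for 24 h, transcripts amplified, fluorescently labelled and sized by capillary electrophoresis; curve fitting bidirectional against DMSO.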

[12] = ATG_M_32_CIS: Attagene CIS-FACTORIAL HepG2 Assay for M32 Transcription Factor (Internal Marker) (AID 2282949); settings: HepG2 Attagene cis-factorial M32 reporter, mRNA; actives raise or lower the signal;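 note: background control marker of the multiplexed CIS panel rather than a real target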
Procedure, shortened: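 HepG2 transfectants (cis-regulated reporter transcription units) dosed 24 h. Reporter mRNA by RT-PCR plus CE, analysed as gain or loss relative to DMSO.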

[13] = ATG_M_06_CIS: Attagene CIS-FACTORIAL HepG2 Assay for M06 Transcription Factor (Internal Marker) (AID 2282950); settings: HepG2 Attagene CIS-FACTORIAL M06 internal marker reporter; actives raise or lower the signal
Procedure, shortened: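 Serves as a background control readout. Transfected HepG2 exposed to compounds for 24 h, then reporter transcripts quantified by fluorescent RT-PCR and capillary electrophoresis. Both directions fitted against DMSO baseline.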

[14] = biological target: Hypoxia-inducible factor 1-alpha (Homo sapiens) (UniProt Q16665); test: ATG_HIF1a_CIS: Attagene CIS-FACTORIAL HepG2 Assay for human Hypoxia Inducible Factor 1 (HIF1A) (AID 2282951); settings: HepG2 Attagene cis-factorial HIF1a reporter transcription; actives raise or lower the signal
Procedure, shortened: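 HepG2 cells transiently transfected with multiplexed cis-promoter reporter units; reporter mRNA read 24 h after dosing by RT-PCR, 6-FAM primer-extension labelling, HpaI digestion and capillary electrophoresis. Bidirectional fit versus DMSO baseline.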

[15] = biological target: Hepatocyte nuclear factor 6 (Homo sapiens) (UniProt Q9UBC0); test: ATG_HNF6_CIS: Attagene CIS-FACTORIAL HepG2 Assay for human Hepatocyte Nuclear Factor 6 (HNF6) (AID 2282952); settings: HepG2 Attagene cis-factorial HNF6 reporter transcription; actives raise or lower the signal
Procedure, shortened: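 First, HepG2 cells were transfected with the multiplexed cis reporter library and dosed with chemical for 24 h. Next, RNA was reverse-transcribed, PCR-amplified and fluorescently labelled. Finally, HpaI-digested fragments were read by capillary electrophoresis.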

[16] = biological target: Heat shock factor protein 1 (Homo sapiens) (UniProt Q00613); test: ATG_HSE_CIS: Attagene CIS-FACTORIAL HepG2 Assay for human Heat Shock Transcription Factor 1 (HSE) (AID 2282953); settings: HepG2 HSE cis-reporter, Attagene RNA transcription; actives raise or lower the signal
Procedure, shortened: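 Endogenous transcription factor activity in transiently transfected HepG2, read as reporter mRNA by RT-PCR with fluorescent capillary electrophoresis after 24 h. Gain or loss of signal fitted versus DMSO baseline.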

[17] = ATG_MRE_CIS: Attagene CIS-FACTORIAL HepG2 Assay for human Metal Responsive Element (MRE) (AID 2282954); settings: HepG2 MRE cis-reporter transcription, Attagene multiplex; actives raise or lower the signal
Procedure, shortened: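 Endogenous MRE-dependent transcription read as reporter mRNA in transiently transfected human HepG2 cells at 24 h. RNA reverse-transcribed, PCR-amplified, labelled and resolved by capillary electrophoresis; gain or loss relative to DMSO.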

[18] = ATG_M_19_CIS: Attagene CIS-FACTORIAL HepG2 Assay for M19 Transcription Factor (Internal Marker) (AID 2282939); settings: HepG2 Attagene CIS-FACTORIAL M19 internal marker reporter; actives raise or lower the signal
Procedure, shortened: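 Internal marker readout, fitted in both directions against DMSO, from HepG2 cells carrying transfected cis-element reporter constructs; RT-PCR and capillary electrophoresis of reporter mRNA after 24 h exposure.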

[19] = ATG_GRE_CIS: Attagene CIS-FACTORIAL HepG2 Assay for human Glucocorticoid Response Elements (GRE) (AID 2282947); settings: HepG2 GRE cis-reporter, Attagene multiplex mRNA; actives raise or lower the signal
Procedure, shortened: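 Reporter transcripts read by RT-PCR with capillary electrophoresis fluorescence after a 24 h chemical exposure of HepG2 cells transiently transfected with multiple cis-element reporter units. Gain or loss fitted against DMSO.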

[20] = ATG_GATA_CIS: Attagene CIS-FACTORIAL HepG2 Assay for human GATA Binding Protein (AID 2282944); settings: HepG2 GATA cis-element reporter, Attagene multiplex mRNA; actives raise or lower the signal
Procedure, shortened: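 Reporter transcripts from a GATA cis-regulated unit, among multiplexed reporters in transfected HepG2 cells, were measured by RT-PCR with capillary electrophoresis after 24 h dosing. Induction or loss scored relative to DMSO.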

Measured: AC50

Transcription factor E2F1 (Homo sapiens), sequence (Q01094 whole entry, looked up): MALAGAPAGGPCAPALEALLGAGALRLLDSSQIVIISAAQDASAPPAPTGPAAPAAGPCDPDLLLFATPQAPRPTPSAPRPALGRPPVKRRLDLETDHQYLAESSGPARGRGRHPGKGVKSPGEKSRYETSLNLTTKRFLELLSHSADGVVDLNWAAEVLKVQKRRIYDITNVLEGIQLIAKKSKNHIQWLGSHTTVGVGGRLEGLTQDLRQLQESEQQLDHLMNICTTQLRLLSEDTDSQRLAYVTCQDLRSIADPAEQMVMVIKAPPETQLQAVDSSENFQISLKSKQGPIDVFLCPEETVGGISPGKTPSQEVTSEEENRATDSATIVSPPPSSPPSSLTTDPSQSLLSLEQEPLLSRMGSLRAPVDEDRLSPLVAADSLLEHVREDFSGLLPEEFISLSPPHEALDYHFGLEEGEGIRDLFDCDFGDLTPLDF
Hepatocyte nuclear factor 6 (Homo sapiens), sequence (Q9UBC0 whole entry, looked up, the tested form may be a part): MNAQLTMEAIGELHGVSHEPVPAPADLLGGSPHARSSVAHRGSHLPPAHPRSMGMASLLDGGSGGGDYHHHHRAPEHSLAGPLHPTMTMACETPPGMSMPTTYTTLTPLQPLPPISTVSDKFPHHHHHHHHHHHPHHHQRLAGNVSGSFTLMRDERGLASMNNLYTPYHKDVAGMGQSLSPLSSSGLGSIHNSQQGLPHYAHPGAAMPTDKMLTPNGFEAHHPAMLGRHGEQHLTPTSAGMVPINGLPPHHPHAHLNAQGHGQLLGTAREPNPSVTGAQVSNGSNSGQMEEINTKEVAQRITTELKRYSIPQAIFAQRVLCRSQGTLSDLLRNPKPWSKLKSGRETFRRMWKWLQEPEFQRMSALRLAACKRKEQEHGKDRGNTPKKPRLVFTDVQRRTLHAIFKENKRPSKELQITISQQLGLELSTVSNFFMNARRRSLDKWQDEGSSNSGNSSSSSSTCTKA
Heat shock factor protein 1 (Homo sapiens), sequence (Q00613 whole entry, looked up): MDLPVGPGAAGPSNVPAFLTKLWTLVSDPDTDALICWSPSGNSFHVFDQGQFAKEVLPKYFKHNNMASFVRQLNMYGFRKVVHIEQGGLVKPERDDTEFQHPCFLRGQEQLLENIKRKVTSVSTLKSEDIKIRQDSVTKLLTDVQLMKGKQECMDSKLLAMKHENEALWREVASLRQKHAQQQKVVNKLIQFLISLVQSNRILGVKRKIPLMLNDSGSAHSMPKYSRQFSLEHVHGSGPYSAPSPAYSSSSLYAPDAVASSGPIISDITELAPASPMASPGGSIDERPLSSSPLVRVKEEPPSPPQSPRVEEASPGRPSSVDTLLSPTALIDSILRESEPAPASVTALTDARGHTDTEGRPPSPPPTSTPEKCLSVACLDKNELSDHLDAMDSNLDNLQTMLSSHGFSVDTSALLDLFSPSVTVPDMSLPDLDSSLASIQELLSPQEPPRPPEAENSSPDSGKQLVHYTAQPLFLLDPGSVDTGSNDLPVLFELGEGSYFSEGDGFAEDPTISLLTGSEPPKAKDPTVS
Hepatocyte nuclear factor 3-beta (Homo sapiens), sequence (Q9Y261 whole entry, looked up): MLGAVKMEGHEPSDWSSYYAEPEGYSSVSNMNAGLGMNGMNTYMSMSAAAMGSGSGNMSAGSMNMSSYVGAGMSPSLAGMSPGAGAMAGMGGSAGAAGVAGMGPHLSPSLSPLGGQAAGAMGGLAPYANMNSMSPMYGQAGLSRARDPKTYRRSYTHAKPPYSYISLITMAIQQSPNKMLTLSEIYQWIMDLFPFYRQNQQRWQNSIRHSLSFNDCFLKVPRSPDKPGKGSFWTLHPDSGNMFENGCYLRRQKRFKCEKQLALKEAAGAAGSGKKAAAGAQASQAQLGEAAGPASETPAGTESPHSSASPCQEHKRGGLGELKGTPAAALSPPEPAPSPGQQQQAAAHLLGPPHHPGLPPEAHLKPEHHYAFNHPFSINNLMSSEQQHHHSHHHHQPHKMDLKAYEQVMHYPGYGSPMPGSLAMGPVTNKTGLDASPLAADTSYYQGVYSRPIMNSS
Hypoxia-inducible factor 1-alpha (Homo sapiens), sequence (Q16665 whole entry, looked up): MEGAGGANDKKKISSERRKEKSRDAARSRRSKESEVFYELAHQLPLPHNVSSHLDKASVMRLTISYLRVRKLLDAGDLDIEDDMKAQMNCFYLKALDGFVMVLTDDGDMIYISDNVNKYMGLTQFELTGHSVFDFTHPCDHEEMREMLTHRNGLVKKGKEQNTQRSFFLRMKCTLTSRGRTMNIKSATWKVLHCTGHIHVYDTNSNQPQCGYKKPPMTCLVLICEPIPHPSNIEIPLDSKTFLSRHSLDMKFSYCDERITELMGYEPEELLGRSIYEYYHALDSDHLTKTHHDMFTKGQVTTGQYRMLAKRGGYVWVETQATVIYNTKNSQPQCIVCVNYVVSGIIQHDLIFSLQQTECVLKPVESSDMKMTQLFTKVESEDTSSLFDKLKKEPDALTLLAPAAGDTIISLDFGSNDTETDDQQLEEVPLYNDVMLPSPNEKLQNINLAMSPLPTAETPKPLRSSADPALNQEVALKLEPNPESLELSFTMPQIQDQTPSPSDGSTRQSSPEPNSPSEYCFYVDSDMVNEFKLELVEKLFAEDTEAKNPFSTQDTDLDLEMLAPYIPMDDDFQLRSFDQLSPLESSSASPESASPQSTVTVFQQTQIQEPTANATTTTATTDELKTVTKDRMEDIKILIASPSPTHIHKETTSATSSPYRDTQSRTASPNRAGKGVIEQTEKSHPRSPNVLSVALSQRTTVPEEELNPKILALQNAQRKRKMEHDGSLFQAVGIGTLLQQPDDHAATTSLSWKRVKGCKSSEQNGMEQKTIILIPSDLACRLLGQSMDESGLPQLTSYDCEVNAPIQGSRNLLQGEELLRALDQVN
Bile acid receptor (Homo sapiens), sequence (Q96RI1 whole entry, looked up): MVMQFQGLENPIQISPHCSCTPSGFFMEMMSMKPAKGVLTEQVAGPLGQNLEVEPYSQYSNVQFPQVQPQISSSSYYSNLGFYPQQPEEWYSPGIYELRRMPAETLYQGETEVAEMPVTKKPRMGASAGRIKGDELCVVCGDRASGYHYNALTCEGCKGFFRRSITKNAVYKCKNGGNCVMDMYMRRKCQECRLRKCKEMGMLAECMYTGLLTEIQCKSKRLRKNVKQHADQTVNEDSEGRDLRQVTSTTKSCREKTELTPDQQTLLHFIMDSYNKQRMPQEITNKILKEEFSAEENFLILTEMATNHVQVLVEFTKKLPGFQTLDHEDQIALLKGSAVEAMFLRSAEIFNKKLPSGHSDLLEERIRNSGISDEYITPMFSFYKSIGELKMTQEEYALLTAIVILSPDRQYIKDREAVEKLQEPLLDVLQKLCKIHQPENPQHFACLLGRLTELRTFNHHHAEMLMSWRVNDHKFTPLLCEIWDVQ

Cc1c(COC(=O)[C@@H]2[C@H](/C=C(\Cl)C(F)(F)F)C2(C)C)cccc1-c1ccccc1
inactive: [1] | [2] | [3] | [4] | [6] | [7] | [8] | [9] | [10] | [11] | [12] | [13] | [14] | [15] | [16] | [17]
active: [5] 20.9 µM

CC1(C)CON(Cc2ccccc2Cl)C1=O
inactive: [1] | [2] | [3] | [4] | [18] | [6] | [7] | [8] | [9] | [11] | [12] | [13] | [14] | [15] | [16] | [17]
active: [5] 50 µM

CCOc1nc(F)cc2nc(S(=O)(=O)Nc3c(Cl)cccc3Cl)nn12
inactive: [1] | [2] | [3] | [4] | [18] | [5] | [6] | [7] | [8] | [9] | [10] | [19] | [11] | [12] | [13] | [14] | [15] | [16] | [17]

CCNP(=S)(OC)O/C(C)=C/C(=O)OC(C)C (stereo not drawn)
inactive: [1] | [2] | [3] | [4] | [6] | [7] | [8] | [9] | [19] | [11] | [12] | [13] | [14] | [15] | [16] | [17]
active: [5] 13.4 µM

Clc1cccc(C(Cl)(Cl)Cl)n1
inactive: [1] | [2] | [3] | [4] | [5] | [6] | [7] | [8] | [20] | [9] | [10] | [11] | [12] | [13] | [14] | [15] | [16] | [17]

COC(=O)NC(=S)Nc1ccccc1NC(=S)NC(=O)OC
inactive: [1] | [2] | [3] | [4] | [5] | [6] | [7] | [8] | [20] | [9] | [10] | [19] | [11] | [12] | [13] | [14] | [15] | [16] | [17]

CCN(CC)c1nc(C)cc(OP(=S)(OC)OC)n1
active: [4] 50 µM | [5] 12.7 µM | [14] 50 µM | [17] 50 µM
inactive: [1] | [2] | [3] | [6] | [7] | [8] | [20] | [9] | [19] | [11] | [12] | [13] | [15] | [16]

CCOc1cc(C(C)(C)C)ccc1C1COC(c2c(F)cccc2F)=N1 (stereo not drawn)
inactive: [1] | [2] | [3] | [4] | [18] | [5] | [6] | [7] | [8] | [9] | [10] | [11] | [12] | [13] | [14] | [15] | [16]
active: [17] 5.07 µM
